# PubChem BioAssay (NCATS)
# Inconclusive results are not listed. The source made the active and inactive calls. The call rests on the fitted dose curve; in most records, active means well fitted inhibition curve with a large enough effect; inconclusive means small, poorly fitted or top-dose-only effect; inactive means no such curve, though single readings can be large or run the other way.
# Molecular target: Retinaldehyde dehydrogenase 3 (Homo sapiens) (UniProt P47895)
# Test: qHTS for Inhibitors of the Aldehyde Dehydrogenase Family (ALDH1A3) Confirmatory screens (AID 2061311); further: nearly all actives have a fitted effect of over 60% in size; further: potency means the concentration at half of the fitted maximal effect; on activity change, negative = inhibition: on the % scale 0 is the no-effect control and ±100 the full control effect
# Conditions: ALDH inhibition qHTS; series mostly up to 46 µM; activity change, negative = inhibition: at the top concentration
Structure (SMILES),"activity change, negative = inhibition",Potency,outcome
CCN(CC)CCOCCOC(=O)C(CC)(CC)c1ccccc1,-17.9% [at 0.022 µM] (inactive),,
CC(C)c1ccccc1-c1ncc(F)c(NCc2ccc(-c3cccnc3)cc2)n1,,8.96 µM (active),
Oc1cc(Nc2ccccc2)cc2cccnc12,,0.283 µM (active),
C[C@H]1CO[C@@H]2Cn3cc(C(=O)NCc4ccc(F)cc4F)c(=O)c(O)c3C(=O)N12,-9.99% (inactive),,
Cc1cc(C)n2ncc(C(=O)Nc3ccc4c(c3)OCO4)c2n1,-14.1% (inactive),,
C[C@@H](N)C(=O)Nc1ccc(Cl)cc1C(=O)c1ccc[nH]1,-15.9% (inactive),,
COc1nc2ccc(Br)cc2cc1[C@@H](c1ccccc1)[C@@](O)(CCN(C)C)c1cccc2ccccc12,,8.96 µM (active),
C=C(C(=O)OC)C1CCC2(C)C(O[C@@H]3O[C@H](CO)[C@@H](O)[C@H](O)[C@H]3O)CC(=O)C(C)C2C1O (stereo partly drawn),,11 µM (active),
FC(F)(F)c1ccccc1-c1nc(NCc2ccc(-c3cccnc3)cc2)c2ccccc2n1,,10.1 µM (active),
Oc1cc(Nc2cccnc2)cc2cccnc12,,0.283 µM (active),
O=C(Nc1ccccc1Cl)c1cnc2ccc(C3CCNCC3)cn12,-4.8% (inactive),,
Nc1ccc(S(=O)(=O)N2CCN(S(=O)(=O)c3c(F)cccc3F)CC2)cc1,-14.8% (inactive),,
CCN1CCN(C(=O)N[C@@H](C(=O)N[C@@H]2C(=O)N3[C@@H]2SC(C)(C)[C@@H]3C(=O)O)c2ccccc2)C(=O)C1=O,,,inactive
Nc1ncnc2c1ncn2[C@@H]1O[C@H](CN[S+](=O)([O-])NC(=O)c2cccc(-c3noc(-c4ccccc4F)n3)c2)[C@@H](O)[C@H]1O,,0.252 µM (active),
Cc1cc2occ(CN(C)CCN(C)Cc3cn(-c4cccc(C(F)(F)F)c4)c4ccccc34)c(=O)c2cc1C,,,inactive
Cc1nc2ccc(Nc3nc(Nc4c(C)cc(C=CC#N)cc4C)nc4nc[nH]c34)cc2s1,-19.6% (inactive),,
COc1cc(CNc2ncnc3ccc(-c4c(C)noc4C)cc23)cc(OC)c1OC,-10.2% (inactive),,
COc1ccc(-c2nc3ccccc3s2)cc1,,1.42 µM (active),

# Molecular target: Retinaldehyde dehydrogenase 3 (Homo sapiens) (UniProt P47895)
# Test: qHTS for Inhibitors of the Aldehyde Dehydrogenase Family (ALDH1A3) Validation screen (AID 2061312); further: nearly all actives have a fitted effect of over 45% in size; further: potency means the concentration at half of the fitted maximal effect; on activity change, negative = inhibition: on the % scale 0 is the no-effect control and ±100 the full control effect
# Conditions: ALDH1A3 enzyme inhibition qHTS validation, fluorescence; series mostly up to 84.7 µM; activity change, negative = inhibition: at the top concentration
Structure (SMILES),"activity change, negative = inhibition",Potency
CCN(CC)CCOCCOC(=O)C(CC)(CC)c1ccccc1,-10% (inactive),
C[C@H]1CO[C@@H]2Cn3cc(C(=O)NCc4ccc(F)cc4F)c(=O)c(O)c3C(=O)N12,-26.5% (inactive),
COc1nc2ccc(Br)cc2cc1[C@@H](c1ccccc1)[C@@](O)(CCN(C)C)c1cccc2ccccc12,,1.26 µM (active)
O=C(Nc1ccccc1Cl)c1cnc2ccc(C3CCNCC3)cn12,3.47% (inactive),
CCN1CCN(C(=O)N[C@@H](C(=O)N[C@@H]2C(=O)N3[C@@H]2SC(C)(C)[C@@H]3C(=O)O)c2ccccc2)C(=O)C1=O,71.4% (inactive),
Cc1cc2occ(CN(C)CCN(C)Cc3cn(-c4cccc(C(F)(F)F)c4)c4ccccc34)c(=O)c2cc1C,166% (inactive),

# Molecular target: Retinal dehydrogenase 2 (Homo sapiens) (UniProt O94788)
# Test: qHTS for Inhibitors of the Aldehyde Dehydrogenase Family (ALDH1A2) Confirmation screens (AID 2061314); further: nearly all actives have a fitted effect of over 65% in size; further: potency means the concentration at half of the fitted maximal effect; on activity, negative = inhibition: on the % scale 0 is the no-effect control and ±100 the full control effect
# Conditions: ALDH1A2 enzyme inhibition qHTS confirmation; series mostly up to 45.9 µM; activity, negative = inhibition: at the top concentration
Structure (SMILES),outcome,"activity, negative = inhibition",Potency
CCN(CC)CCOCCOC(=O)C(CC)(CC)c1ccccc1,inactive,,
CC(C)c1ccccc1-c1ncc(F)c(NCc2ccc(-c3cccnc3)cc2)n1,,-18.5% (inactive),
Oc1cc(Nc2ccccc2)cc2cccnc12,inactive,,
C[C@H]1CO[C@@H]2Cn3cc(C(=O)NCc4ccc(F)cc4F)c(=O)c(O)c3C(=O)N12,,-6.58% (inactive),
Cc1cc(C)n2ncc(C(=O)Nc3ccc4c(c3)OCO4)c2n1,,-12.5% (inactive),
C[C@@H](N)C(=O)Nc1ccc(Cl)cc1C(=O)c1ccc[nH]1,,-24.3% (inactive),
COc1nc2ccc(Br)cc2cc1[C@@H](c1ccccc1)[C@@](O)(CCN(C)C)c1cccc2ccccc12,,,1.79 µM (active)
C=C(C(=O)OC)C1CCC2(C)C(O[C@@H]3O[C@H](CO)[C@@H](O)[C@H](O)[C@H]3O)CC(=O)C(C)C2C1O (stereo partly drawn),,-24.9% [at 25.6 µM] (inactive),
FC(F)(F)c1ccccc1-c1nc(NCc2ccc(-c3cccnc3)cc2)c2ccccc2n1,,-14.4% (inactive),
Oc1cc(Nc2cccnc2)cc2cccnc12,,4.66% (inactive),
O=C(Nc1ccccc1Cl)c1cnc2ccc(C3CCNCC3)cn12,,-18.4% (inactive),
Nc1ccc(S(=O)(=O)N2CCN(S(=O)(=O)c3c(F)cccc3F)CC2)cc1,,-14.6% (inactive),
CCN1CCN(C(=O)N[C@@H](C(=O)N[C@@H]2C(=O)N3[C@@H]2SC(C)(C)[C@@H]3C(=O)O)c2ccccc2)C(=O)C1=O,,-4.08% (inactive),
Nc1ncnc2c1ncn2[C@@H]1O[C@H](CN[S+](=O)([O-])NC(=O)c2cccc(-c3noc(-c4ccccc4F)n3)c2)[C@@H](O)[C@H]1O,,,14.2 µM (active)
Cc1cc2occ(CN(C)CCN(C)Cc3cn(-c4cccc(C(F)(F)F)c4)c4ccccc34)c(=O)c2cc1C,inactive,,
Cc1nc2ccc(Nc3nc(Nc4c(C)cc(C=CC#N)cc4C)nc4nc[nH]c34)cc2s1,,-18.7% (inactive),
COc1cc(CNc2ncnc3ccc(-c4c(C)noc4C)cc23)cc(OC)c1OC,,-2.55% (inactive),
COc1ccc(-c2nc3ccccc3s2)cc1,,-27.8% (inactive),

# Molecular target: Retinaldehyde dehydrogenase 3 (Homo sapiens) (UniProt P47895)
# Test: qHTS for Inhibitors of the Aldehyde Dehydrogenase Family (ALDH1A3) Primary screen (AID 2061315);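 further: plate controls were DMSO vehicle for no effect and reference inhibitor for full effect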
# Conditions: ALDH inhibition qHTS; series mostly up to 56 µM; activity change, negative = inhibition: at the top concentration
row,Structure (SMILES),"activity change, negative = inhibition"
1,CCN(CC)CCOCCOC(=O)C(CC)(CC)c1ccccc1,7.56% (inactive)
2,C[C@H]1CO[C@@H]2Cn3cc(C(=O)NCc4ccc(F)cc4F)c(=O)c(O)c3C(=O)N12,12.2% (inactive)
3,Cc1cc(C)n2ncc(C(=O)Nc3ccc4c(c3)OCO4)c2n1,10.5% (inactive)
4,C[C@@H](N)C(=O)Nc1ccc(Cl)cc1C(=O)c1ccc[nH]1,12.3% (inactive)
5,FC(F)(F)c1ccccc1-c1nc(NCc2ccc(-c3cccnc3)cc2)c2ccccc2n1,-21.1% (inactive)
6,O=C(Nc1ccccc1Cl)c1cnc2ccc(C3CCNCC3)cn12,-19.1% (inactive)
7,Nc1ccc(S(=O)(=O)N2CCN(S(=O)(=O)c3c(F)cccc3F)CC2)cc1,474% (inactive)
8,CCN1CCN(C(=O)N[C@@H](C(=O)N[C@@H]2C(=O)N3[C@@H]2SC(C)(C)[C@@H]3C(=O)O)c2ccccc2)C(=O)C1=O,0.457% (inactive)
9,Cc1cc2occ(CN(C)CCN(C)Cc3cn(-c4cccc(C(F)(F)F)c4)c4ccccc34)c(=O)c2cc1C,34.3% (inactive)
10,Cc1nc2ccc(Nc3nc(Nc4c(C)cc(C=CC#N)cc4C)nc4nc[nH]c34)cc2s1,8.75% (inactive)
11,COc1cc(CNc2ncnc3ccc(-c4c(C)noc4C)cc23)cc(OC)c1OC,5.36% (inactive)
